From PubChem BioAssay
Compounds with a hit are over-represented: about 7.2% of the library has one in this group of screens.
Luciferase inh – Firefly luciferase inhibition profiling of diverse chemical library using quantitative high-throughput screening; Potency, µM (doses to about 115 µM), actives largely listed as inhibitors; AID 1347043, 2019; 2.5% of 76,000 active; purified P. pyralis luciferase, luminescence, biochemical; Luciferin 4-monooxygenase (Photinus pyralis), P08659; also: nearly all actives have a fitted effect of over 65% in size
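FLuc 10nM, D-luciferin 10uM, ATP 10uM, Mg acetate 10mM, Tris acetate pH 7.5, Tween/BSA; cpd qHTS; enzyme added last; CCD luminescence.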
hNpr1 antagonist – Natriuretic polypeptide receptor (hNpr1) antagonism - Primary qHTS; 1.6% of 76,000 active; Potency, µM (highest dose often 46.3 µM), for inactives: at the top dose activity change, negative = inhibition, hits mostly inhibitors; HEK293 hNpr1 GloSensor cGMP, ANP-stimulated luminescence; Atrial natriuretic peptide receptor 1 (Homo sapiens), P16066; calls by dose curve; also: nearly all actives have a fitted effect of over 60% in size
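HEK293 cells stably expressing human Npr1 and cGMP GloSensor pGS-40F, loaded 2 h with 2% GloSensor reagent, given compound 30 min at room temperature. Luminescence read before and 20 min after 0.1 nM hNppA.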
NIH3T3 tox – Cytotoxic Profiling in NIH 3T3 Cell Line of Diverse Libraries Using Quantitative High-Throughput Screening. NIH 3T3 viability, CellTiter-Glo ATP luminescence, 48-72 h. Potency, µM (series often up to 96.7 µM), inactives show at the highest dose activity change, negative = cytotoxicity, hits mostly inhibitors. 4.3% of 94,000 active. AID 1345082, 2018; also: nearly all actives have a fitted effect of over 55% in size
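Cytotoxicity is measured as loss of cellular ATP: NIH 3T3 cells (400/well) are exposed to compound for 48 or 72 hr at 37 °C, then CellTiter-Glo luminescence is imaged after 10 min at room temperature.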
HEK cytotox – Cytotoxic Profiling in HEK 293 Cell Line of Diverse Libraries Using Quantitative High-Throughput Screening; HEK 293 viability, ATP luminescence (CellTiter-Glo), 48-72 h; Potency, µM (series often up to 115 µM), without a hit: top-dose activity change, negative = cytotoxicity, hits mostly inhibitors; 6.6% of 94,000 active; AID 1345083, 2018; also: nearly all actives have a fitted effect of over 60% in size
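Pintool-delivered compounds were incubated with HEK 293 cells (250 cells/well) at 37 degree Celsius for 48 or 72 hr. ATP-dependent luminescence (CellTiter-Glo) then reported remaining viable cells.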
SNCA expr inhib – Primary qHTS assay for inhibitors of alpha-synuclein gene (SNCA) expression; HEK-293 SNCA-luciferase knock-in, luminescence, 24 h; Potency, µM (titrated, usually from 57.2 µM), for the others: at the highest dose activity change, negative = inhibition, most hits filed as inhibitors; 0.17% of 140,000 active; AID 1671194, 2021;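 also: plate controls were DMSO cells for no effect and cell-free wells for full effect; nearly all actives have a fitted effect of over 45% in size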
HEK293 viab – GF-AFC viability counterscreen for inhibitors of alpha-synuclein gene (SNCA) expression; HEK-293-SNCA-luc viability, GF-AFC fluorescence, 24 h; Potency, µM (highest dose often 57.1 µM), for the others: at the top dose activity change, negative = cytotoxicity, most hits filed as cytotoxic; 0.12% of 150,000 active; AID 1671193, 2021;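 also: 0% = DMSO-treated cells and -100% = medium-only wells without cells; nearly all actives have a fitted effect of over 30% in size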
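Cytotoxicity counterscreen: after 24 h compound treatment of genome-edited SNCA-luciferase HEK-293 cells, live-cell protease substrate GF-AFC read by fluorescence after 30 min; activity scaled between DMSO (0%) and medium-only (-100%), curves Hill-fitted.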
* = called active by the depositor; i = inactive; ? = inconclusive; . = no result given; [ ] = remark or other dose. Unless noted, calls follow the shape of the dose curve; as a rule, active = well fitted curve in the direction sought with a large enough effect; inconclusive = small, poorly fitted or top-dose-only effect, or another doubt; inactive = no such curve, though single readings can be large; an effect the other way counts as inactive or inconclusive. Unless noted, % is scaled to controls: 0 for no effect and ±100 for the full control effect; potency is read from the fitted curve at half-maximal effect.

SMILES	Luciferase inh	hNpr1 antagonist	NIH3T3 tox	HEK cytotox	SNCA expr inhib	HEK293 viab
COc1ccc(Nc2ccnc(N3CCN(C(=O)Cc4cccc(Cl)c4)CC3)n2)cc1	.	.	28µM*	?	?	?
O=C(NC1CCCN(Cc2ccc(-c3cncnc3)cc2)C1)c1ccc(Cl)nc1 (stereo unspecified)	.	.	-24%	?	?	2%[12.5 µM]
CNC(=O)c1cc(-c2ccc([S+](C)(=O)[O-])cc2)cc2c1OCCN2Cc1cccnc1	i	-4%[70.6 µM]	8.9µM*	-23%[172 µM]	-3%[87.6 µM]	0%[87.6 µM]
COc1ccc(NC(=O)C[C@@H]2C[C@@H](C(C)C)[C@H](CC#N)C=C2C)cn1	i	-1%[70.6 µM]	79µM*	89µM*	-1%[87.6 µM]	-28%[87.6 µM]
O=C(O)C1CCc2nnc(C3CCN(C(=O)C4CCCCC4)CC3)n21 (stereo unspecified)	.	.	-10%	i	11%	7%
O=C(C1CC1)N1CCCC2(CN[S+](=O)([O-])c3cccnc3O2)C1 (stereo unspecified)	.	.	i	i	-12%	2%
CN1C(=O)COC[C@@H]1[C@H](O)c1ccc(NC(=O)c2ccc3c(c2)OCO3)cc1	?	2%[70.6 µM]	-23%[174 µM]	-19%[172 µM]	5%[87.6 µM]	6%[87.6 µM]
CCCNC(=O)c1coc(COc2ccc3c(c2)C(c2cccc(C)c2)N(C(=O)C2CC2)CC3)n1 (stereo unspecified)	i	?	?	13µM*	?	-12%
Cc1c(CNC(=O)c2ccc3nc(-c4ccc(F)cc4)cn3c2)cnn1C	45µM*	-15%	-22%	?	50%	-1%
Cc1nn2c(c1-c1ccccc1[S+](C)(=O)[O-])N(C(=O)Cc1ccccc1)CCC2	i	1%[70.6 µM]	?	-13%[172 µM]	31%[87.6 µM]	11%[87.6 µM]
CN(C)c1ncc2c(n1)C(C)(C(=O)Nc1ccncc1)CCC2 (stereo unspecified)	i	-2%[70.6 µM]	10µM*	?	-12%[87.6 µM]	5%[87.6 µM]
COCCNC(=O)CCC1CCN(C(=O)c2ccccc2Cl)CC1	32µM*	5%	i	-1%	58%	-9%
Cc1cccc(S(=O)(=O)Nc2cccn3nc(C4CCC4)nc23)c1	i	-2%	45µM*	?	10%	-21%
COCCN[C@@H]1C[C@@H]2c3[nH]c4ccccc4c3C[C@@H](C(=O)OC)N2[C@H](c2ccc(F)c(F)c2)C1	i	?	25µM*	22µM*	3%	-8%
COCCNc1ncccc1-c1noc([C@@H]2CCCN2Cc2cccc(C#N)c2)n1	i	-2%[70.6 µM]	?	71µM*	-17%[87.6 µM]	-8%[87.6 µM]
COCCN1CCCC(c2[nH]ccc2C(=O)N2CCN(c3ccccc3)CC2)C1 (stereo unspecified)	i	1%	-19%	-10%	-14%	0%[12.5 µM]
COC(=O)N1CCN(c2nccc(Nc3ccccc3OC)n2)CC1	.	.	?	?	153%	13%
O=C(CCC1CCCC1)NCc1nnc2cc(-c3nc(C4CC4)no3)ccn12	i	4%	i	i	17%	-8%
COc1cccc(S(=O)(=O)N2CC(F)(F)C[C@H]2c2nnc(C)o2)c1	i	-10%	?	-20%	5%	-13%
CCCNc1cc(N2CCC(CCC(=O)NCc3ccccc3)CC2)ncn1	?	-4%	-16%	-29%	2.5µM*	12%
